An excerpt weighted towards active compounds, which were near 0.53% of everything screened.
USP1 inh: blocks the human USP1/UAF1 deubiquitinase complex | O94782 | recombinant USP1/UAF1, Ub-Rhodamine cleavage fluorescence | Potency, µM (series often up to 57.1 µM), most hits filed as inhibitors | 390,000 compounds, 0.23% hits | AID 743255; further: nearly all actives have a fitted effect of over 60% in size
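USP1/UAF1 complex (1 nM) preincubated 15 min at room temperature with compound, then Ub-Rho substrate (150 nM final) added. Kinetic fluorescence at 480/540 nm over 6 reads at 60 s intervals; 50 mM HEPES pH 7.8, 0.5 mM EDTA, 0.1 mg/ml BSA, 1 mM TCEP, 0.01% Tween-20.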
PGK inhibitor: T. brucei PGK inhibition | P07378 | PGK/GAPDH coupled, Kinase-Glo luminescence, 60 min | Potency, µM (highest dose often 57.5 µM), hits mostly inhibitors | 380,000 compounds, 0.043% hits | AID 602233; further: nearly all actives have a fitted effect of over 60% in size
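Recombinant glycosomal PGK reaction used 1,3-bisphosphoglycerate generated in-well by GAPDH (100nM final) in 100mM TEA pH 7.6, 5mM MgCl2, 0.01% Tween-20. After 60 minutes at room temperature, ATP was read by Kinase-Glo Plus luminescence end-point.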
PI4K2A inh: PI4K2A (human) kinase inhibition; activity change, negative = inhibition, % at 76.9 µM; 420,000 compounds, 0.13% hits; purified PI4K2A, ADP-Glo luminescence, 1 h; hits give low values; AID 1346378; in the data active means activity change below about -50%; inconclusive means mostly about -30% to -49%
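ADP-Glo luminescence measured ADP generated by PI4K2A enzyme (4 ug/mL before mixing) with 1.2 mM PI substrate (pre-mix) and 300 microM ATP (pre-mix). Tris pH7.5 buffer with MgCl2, Triton X-100; 1 h reaction at ambient temperature.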
GLS inh: blocks human kidney-isoform glutaminase activity; GLS enzymatic activity, qHTS titration; Potency, µM (top dose mostly 45.5 µM), actives largely listed as inhibitors; 410,000 compounds, 0.21% hits; AID 624170
Target sequence (O94925 whole entry, looked up, canonical isoform): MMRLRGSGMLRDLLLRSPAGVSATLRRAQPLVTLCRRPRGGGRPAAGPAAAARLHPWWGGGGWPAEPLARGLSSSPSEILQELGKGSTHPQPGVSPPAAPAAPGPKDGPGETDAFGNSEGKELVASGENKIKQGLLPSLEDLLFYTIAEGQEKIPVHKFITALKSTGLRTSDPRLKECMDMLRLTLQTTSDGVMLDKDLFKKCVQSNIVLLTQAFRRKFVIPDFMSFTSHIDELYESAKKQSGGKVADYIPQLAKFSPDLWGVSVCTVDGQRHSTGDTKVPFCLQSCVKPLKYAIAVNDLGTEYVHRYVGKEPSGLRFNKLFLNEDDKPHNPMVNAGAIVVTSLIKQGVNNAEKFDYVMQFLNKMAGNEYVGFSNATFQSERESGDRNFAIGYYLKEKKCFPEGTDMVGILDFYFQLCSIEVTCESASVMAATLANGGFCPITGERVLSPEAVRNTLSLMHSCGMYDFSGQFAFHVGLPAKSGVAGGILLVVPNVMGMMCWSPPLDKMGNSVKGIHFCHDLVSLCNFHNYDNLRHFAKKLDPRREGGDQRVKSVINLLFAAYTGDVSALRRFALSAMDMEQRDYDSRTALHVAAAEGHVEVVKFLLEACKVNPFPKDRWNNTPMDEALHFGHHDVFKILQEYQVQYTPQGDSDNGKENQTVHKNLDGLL
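Glutamate formation by hKGA was monitored fluorometrically using coupled glutamate oxidase, HRP and Amplex Red. Substrate was added as 1 mM L-glutamine solution; incubation was 30 min at RT after an initial read.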
Of the large screens only hits and unclear results are named; the others gave an inactive call. Unless noted, the call rests on the fitted dose curve; in most records, active means well fitted curve in the direction sought with a large enough effect; inconclusive means small, poorly fitted or top-dose-only effect, or another doubt; inactive means no such curve, though single readings can be large; an effect the other way counts as inactive or inconclusive.

CC(=O)O[C@H]1CC[C@@]2(C)C(=CC[C@@H]3[C@@H]2CC[C@]2(C)C(C(C)=O)=CC[C@@H]32)C1	none (no result: USP1 inh, PGK inhibitor, GLS inh)
O=C(c1ccc(-c2nc3ccccc3s2)s1)N1CCOCC1	PGK inhibitor inconclusive, PI4K2A inh -66.5
CCN(CC)C(=O)CC[C@H]1CC[C@]2(CCCN(S(=O)(=O)C3CCCCC3)C2)O1	none (no result: USP1 inh, PGK inhibitor, GLS inh)
Cc1cc(NC2=CC(=O)C(=O)c3ccccc32)no1	USP1 inh 2.51µM
COc1cc(SC#N)ccc1N=Cc1c(C)[nH]n(-c2ccc(C)cc2C)c1=O	PI4K2A inh -54
O=C(O)CSc1cc(NS(=O)(=O)c2ccc(Cl)cc2)c2ccccc2c1O	USP1 inh 25.1µM, PI4K2A inh inconclusive
O=C1C(=O)c2c(C(=O)c3ccccc3)coc2-c2ccccc21	none
CCCCCC(=O)Nc1cccc(C2=NOC3(C2)C[C@@H](C(N)=O)N(C(=O)c2cc([N+](=O)[O-])cc([N+](=O)[O-])c2)C3)c1 (stereo partly specified)	none
COc1ccccc1C(=O)NCCC(=O)Nc1nc2ccccc2[nH]1	none
Cc1ccc(-n2c(Cc3cccs3)nnc2SCC(=O)Nc2ccccc2-c2ccccc2)cc1	none (no result: USP1 inh, PGK inhibitor, GLS inh)
Fc1ccc(Nc2nc(SCc3ccccc3F)nc3ccccc23)cc1	none
C=CCc1cccc(C=NNC(=O)CN2CCN(Cc3ccccc3)CC2)c1O	none (no result: USP1 inh, PGK inhibitor, GLS inh)
COC1=CC(=O)c2ccccc2C1=O	USP1 inh 12.6µM
Cn1c(=O)c(C(=O)c2ccccc2)nc2ccccc21	GLS inh 11µM
COc1ccc(C(=O)OCC(=O)N2CCc3ccccc3C2)cc1OC	none
O/C=c1\ccc2cccc3nc(C(F)(F)F)nc1c23	USP1 inh 22µM, GLS inh inconclusive
CCOC(=O)c1c(-c2ccccc2)csc1NC(=O)/C(C#N)=C\c1ccc(O)c(OC)c1	USP1 inh 16µM
CCC(CN(C)C)Oc1cc(NCc2ccccc2)c2ncn(C(C)C)c2c1 (stereo unspecified)	USP1 inh 28.2µM, PI4K2A inh inconclusive
N#CC1=C2SCN(C3CCCCC3)CN2C(=O)CC1c1ccc(Cl)cc1 (stereo unspecified)	none
CNC[C@@H]1CC[C@@H](N)[C@@H](O[C@H]2[C@H](O)[C@@H](O[C@H]3OC[C@](C)(O)[C@H](NC)[C@H]3O)[C@H](N)C[C@@H]2N)O1	none (no result: USP1 inh, PGK inhibitor, PI4K2A inh)
CCCCCOc1ccc(C2SC(=O)NC2=O)cc1OCC (stereo unspecified)	none (no result: USP1 inh, PGK inhibitor)
Cc1onc(-c2ccccc2)c1C(=O)N[C@@H]1C(=O)N2[C@@H](C(=O)O)C(C)(C)S[C@@H]12	none (no result: USP1 inh, PGK inhibitor, PI4K2A inh)
CCc1ccc(S(=O)(=O)/N=C2\C=C(Nc3ccc(O)cc3)C(=O)c3ccccc32)cc1	USP1 inh 10µM, PGK inhibitor inconclusive, PI4K2A inh inconclusive, GLS inh 4.47µM
COc1ccccc1NS(=O)(=O)c1cc([N+](=O)[O-])ccc1N/N=C/c1c(C)[nH]c2ccccc12	USP1 inh 28µM
Nc1ncnc2c1CN(Cc1ccccc1)CC2	none
N#CC1=C2SCN(Cc3ccco3)CN2C(=O)CC1c1c(F)cccc1Cl (stereo unspecified)	USP1 inh 13µM
CCCC(=O)O[C@]1(C(=O)CC)CC[C@H]2[C@@H]3CCC4=CC(=O)CC[C@]4(C)[C@H]3[C@@H](O)C[C@@]21C	none (no result: USP1 inh, PGK inhibitor, GLS inh)
COc1cc(/C=N/NC(=O)c2cc(O)cc(O)c2)ccc1OC(=O)c1ccccc1	PGK inhibitor 12.6µM, GLS inh 12.6µM
CC(C)(S)C(=O)NC(CS)C(=O)O (stereo unspecified)	none (no result: USP1 inh, PGK inhibitor, PI4K2A inh)
Cc1[nH][nH]c(=O)c1C(c1ccc(-c2cccc(C(=O)O)c2)o1)c1c(C)[nH][nH]c1=O	USP1 inh inconclusive, PGK inhibitor inconclusive, PI4K2A inh inconclusive
CSc1ccc(C2NC(=O)c3c(sc4c3CCN(C)C4)N2)cc1 (stereo unspecified)	USP1 inh inconclusive, GLS inh inconclusive
CCSC1=C(C#N)C(c2ccccc2OC)CC(=O)N1 (stereo unspecified)	PI4K2A inh -65.2
CCCCCCCCOc1ccccc1C(=O)Nc1ccc(C(=O)OCC[N+](C)(CC)CC)cc1	none (no result: USP1 inh, PGK inhibitor)
